Test results published in PubChem BioAssay AID504465 (National Center for Advancing Translational Sciences (NCATS), 2011).
The whole screen tested about 2,100 compounds, of which about 210 (10%) were called active. Another 53% or so got no clear call; they are omitted. The list shows a part of the results. Values without a mark were called inactive. Calls follow the shape of the dose curve; as a rule, active = well fitted inhibition curve with a large enough effect; inconclusive = small, poorly fitted or top-dose-only effect, or effect the other way; inactive = no such curve, though single readings can be large or run the other way.

Test: IN Cell qHTS Assay for Inhibitors of the mTORC1 Signaling Pathway in MEF (Tsc2-/-, p53-/-) Cells: Sytravon; also: nearly all actives have a fitted effect of over 60% in size;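 as to activity, negative = inhibition: plate controls were DMSO wells for no effect and 7.5 nM rapamycin full pathway inhibition for full effect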
Conditions: phospho-rpS6 immunofluorescence, 24 h; series mostly up to 38.3 µM; activity, negative = inhibition: at the top concentration
Procedure, shortened: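 Tsc2-/-, p53-/- MEFs (empty-vector) treated with compound 24 h at 37 degree Celsius, then fixed and stained for phospho-rpS6 Ser235/236 (Alexa-488) plus Hoechst. Reported as % positive cells, thresholds set against 7.5 nM rapamycin and DMSO wells.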
Potency is read from the fitted curve at half-maximal effect.

| Compound | activity, negative = inhibition [%] | Potency |
| --- | --- | --- |
| Cc1ccc(Cl)cc1N1CCN(C(=O)c2cnn(-c3ccc(Cl)cc3)c2C2CCNCC2)CC1 |  | 13.1 µM (active) |
| CCCCS(=O)(=O)c1nc(-c2ccc(Br)cc2)cc(-c2ccccc2)c1C#N |  | 3.29 µM (active) |
| Cc1cc(NC(=O)C2CCC(CNS(=O)(=O)c3ccc(Br)s3)CC2)ccc1Br (centres undefined) | -23 |  |
| CCS(=O)(=O)c1ncc(Cl)c(C(=O)NCc2ccccc2)n1 |  | 3.29 µM (active) |
| CCCN1CCN(c2ncnc3sc(C(=O)Nc4ccc(OC(F)(F)F)cc4)c(C)c23)CC1 | -14.8 |  |
| Cc1cccc(C(=O)Nc2ccccc2SCc2cc(=O)c3cccc(C)c3[nH]2)c1 | -11.8 |  |
| O=C(Nc1ccc(Br)cc1F)c1cc(S(=O)(=O)NC2CCCC2)ccc1F | 6.25 |  |
| CCOC(=O)c1c(NC(=O)c2ccc(S(=O)(=O)N3CCC(C)CC3)cc2)sc2c1CCN(C(C)C)C2 | 6.25 |  |
| O=C(NCc1ccccc1Cl)C1CCCN(c2nc3ccccc3n3cccc23)C1 (centres undefined) | -2.13 |  |
| CCOc1ccc(-c2cc(C(=O)N3CCN(c4cccc(C(F)(F)F)c4)CC3)c3ccccc3n2)cc1 | 6.25 |  |
| COC(=O)c1scc(-c2ccc(C)cc2)c1S(=O)(=O)Nc1cc(Cl)ccc1C | -2.27 |  |
| Cc1oc2ccc(O)c(CN(C)Cc3ccccc3)c2c1C(=O)Nc1ccccc1 | -8.08 |  |
| COc1ccc(OC)c(NC(=O)CN2C(=O)COc3ccc(S(=O)(=O)NC4CCCC4)cc32)c1 | 0 |  |
| Cc1cccc(-n2c(C)nc3cc(C(=O)NC4CCCCCC4)ccc32)c1 | 6.25 |  |
| CCCc1ccc(NC(=O)C2CCN(c3cnccn3)CC2)cc1 | -23.8 |  |
| COc1ccc(Nc2c3c(nc4nncn24)CCC3)cc1OC | -7.07 |  |
| CCc1c(C)nc2nc(-c3ccccc3)nn2c1NCc1ccc(C)cc1 | -13.9 |  |
| Cc1cc(C)cc(OCC(=O)NCC(c2ccc(Cl)cc2)N2CCCCC2)c1 (centres undefined) | -24.5 |  |
| COc1ccc(C)cc1NC(=O)c1cc(S(=O)(=O)N2CCN(c3cccc(C)c3C)CC2)ccc1F | 6.25 |  |
| CCCOc1ccc(Oc2nc(NCC(C)C)nc(N(C)C)n2)nn1 | -11.8 |  |

| Compound | activity, negative = inhibition [%] | Potency |
| --- | --- | --- |
| COc1ccc(CNC(=O)C2CCC(CNS(=O)(=O)c3cccs3)CC2)cc1 (centres undefined) | 21.6 |  |
| CCc1cnc2c(c1SCC(=O)NCc1ccccc1)c(=O)n(C)c(=O)n2C | 0.735 |  |
| Cc1ccc(OCC(=O)Nc2ccc3nc(Nc4cccc(Cl)c4)cc(C)c3c2)cc1 |  | 14.7 µM (active) |
| CCN1CCOC(=O)C1CC(=O)Nc1ccc(C)c(Cl)c1 (centres undefined) | -10.3 |  |
| CCc1cccc(NC(=O)c2oc3ccc4c(c3c2C)C(=O)CC(C)(C)O4)c1 | -21.1 |  |
| O=C(COc1ccc2oc3c(c2c1)CCCC3)Nc1cccc(Br)c1 | -25.2 |  |
| O=S(=O)(NCC(c1ccco1)S(=O)(=O)c1cccs1)c1ccc(Cl)cc1 (centres undefined) | -5.76 |  |
| CCOC(=O)c1ccc2c(c1)N(Cc1cccc([N+](=O)[O-])c1)C(=O)c1ccccc1S2 | -3.45 |  |
| COc1ccc(-c2ccc(CCC(=O)O)n2-c2cc(Cl)ccc2O)cc1 | -13.7 |  |
| CCCC1=Nc2cc(C(=O)NCCOC)ccc2Sc2ccccc21 | -6.5 |  |
| COc1ccc(S(=O)(=O)N(C)Cc2nc(-c3cccc(C)c3)no2)cc1 | -29.1 |  |
| COc1cccc(C2C(C(N)=O)=C(C)Nc3nc(CCCO)nn32)c1 (centres undefined) | -9.38 |  |
| COc1ccc(-c2cc(NCc3ccc(C)cc3)n3cnnc3n2)cc1 | -18.2 |  |
| CC(C)S(=O)(=O)c1oc(-c2cccs2)nc1S(=O)(=O)c1ccc(F)cc1 |  | 0.927 µM (active) |
| COc1ccc(CNC(=O)C2CCN(S(=O)(=O)c3ccc(C)cc3)CC2)cc1 | -9.16 |  |
| CCOC(=O)c1c(NC(=O)c2ccc(S(=O)(=O)N3CCC(C)CC3)cc2)sc2c1CCN(CC)C2 | 6.25 |  |
| CC(C)(C)c1ccc(Oc2nc3ccccn3c(=O)c2/C=C(\C#N)c2nc3ccccc3[nH]2)cc1 | 16.3 |  |
| COc1cccc(-c2ccc3c(N)c(C(=O)c4ccc(Cl)cc4)sc3n2)c1 |  | 10.4 µM (active) |
| CCC(C)NC(=O)c1sc2nc(C)c(C(=O)Nc3ccc(C)cc3C)c(-c3ccc(Cl)cc3)c2c1N (centres undefined) | 4.53 |  |
| Cc1ccc(-c2cc(C(=O)N3CCN(c4ccccc4)CC3)c3ccccc3n2)cc1C | -15.7 |  |

| Compound | activity, negative = inhibition [%] | Potency |
| --- | --- | --- |
| COc1ccc(NC(=O)c2c(C)oc3ccc(O)c(CN4CCC(C)CC4)c23)cc1Cl |  | 13.1 µM (active) |
| CCOc1ccccc1NC(=O)CN1C(=O)C(=O)c2ccccc21 | -24 |  |
| Cc1ccc(S(=O)(=O)C2(C(=O)Nc3ccc(C(C)C)cc3)CC2)cc1 | 23.2 |  |
| Cc1ccccc1C1CC(=O)Nc2ccc3ccccc3c21 (centres undefined) | -6.74 |  |
| O=C(CCCn1ccc2cc(S(=O)(=O)N3CCCC3)ccc21)NCc1ccc(Cl)cc1 | -28.7 |  |
| Cc1ccc(CN2CCCn3nc(C(=O)NCc4ccccc4Cl)cc3C2=O)cc1 | -6.67 |  |
| COc1cccc(Nc2sc(C(=O)c3ccc(F)cc3)c(N)c2C(=O)NCc2ccc(C)cc2)c1 | 0 |  |
| CCc1ccc(CNC(=O)c2ccc(NC(=O)N3CCCCc4ccccc43)cc2)cc1 | -0.195 |  |
| CCNS(=O)(=O)c1ccc(NC(=O)CSc2nc(-c3ccco3)cc(C(F)(F)F)n2)cc1 |  | 0.233 µM (active) |
| CCOc1ccc(CNCc2c(C(=O)O)n(Cc3ccccc3C)c3cc(OC)ccc23)cc1OC | -5.63 |  |
| CCN(CC)CCCNC(=O)c1ccc(-c2nc(CN3CCc4ccccc43)c(C)o2)cc1 |  | 13.1 µM (active) |
| O=C(Nc1cc(Cl)cc(Cl)c1)c1ccc(F)c(S(=O)(=O)NC2CCCCC2)c1 | 6.25 |  |
| O=C1CC(c2ccccc2)Cc2[nH]c(=O)c(-c3nc(-c4cccc(Cl)c4)cs3)cc21 (centres undefined) | -28 |  |
| CCOc1ccccc1NC(=O)c1c(NCc2cccs2)sc2c1CCC(C)C2 (centres undefined) | 0 |  |
| C#CCOc1c(Br)cc(C2C(C(=O)OC)=C(C)NC3=C2C(=O)c2ccccc23)cc1OCC (centres undefined) | 15.3 |  |
| Cc1ccc(CNC(=O)Cn2cc(S(=O)(=O)Cc3ccccc3F)c3ccccc32)cc1 |  | 18.5 µM (active) |
| CC(=O)Nc1ccc(NC(=O)c2nc(S(=O)(=O)Cc3ccc(F)cc3)ncc2Cl)cc1 |  | 8.26 µM (active) |
| Cc1ccc(NC(=O)c2cc(S(=O)(=O)N3CCCCCC3)ccc2F)cc1F | 6.25 |  |
| CCN1CCc2nc3sc(C(=O)Nc4cccc(Cl)c4C)c(N)c3cc2C1 | -19.2 |  |
